Measurements as given in PubChem BioAssay AID2549 (National Center for Advancing Translational Sciences (NCATS), 2010).
Where “and” joins values, the source holds several entries; their conditions need not be identical. Equal values may be shown once. About 1,300 (0.54%) of roughly 240,000 compounds were called active. Another 1% or so got no clear call; they are omitted. What follows is part of a selection rich in actives, with near analogues and random picks from the rest. Some structures have more than one record in an assay (separate samples or runs), and their calls can disagree. A number with no mark means an inactive call. The call rests on the fitted dose curve; in most records, active means well fitted inhibition curve with a large enough effect; inconclusive means small, poorly fitted or top-dose-only effect; inactive means flat fitted curve, though single readings scatter.

Target: ATP-dependent DNA helicase Q1 (Homo sapiens) (UniProt P46063)
Sequence (P46063 whole entry, looked up): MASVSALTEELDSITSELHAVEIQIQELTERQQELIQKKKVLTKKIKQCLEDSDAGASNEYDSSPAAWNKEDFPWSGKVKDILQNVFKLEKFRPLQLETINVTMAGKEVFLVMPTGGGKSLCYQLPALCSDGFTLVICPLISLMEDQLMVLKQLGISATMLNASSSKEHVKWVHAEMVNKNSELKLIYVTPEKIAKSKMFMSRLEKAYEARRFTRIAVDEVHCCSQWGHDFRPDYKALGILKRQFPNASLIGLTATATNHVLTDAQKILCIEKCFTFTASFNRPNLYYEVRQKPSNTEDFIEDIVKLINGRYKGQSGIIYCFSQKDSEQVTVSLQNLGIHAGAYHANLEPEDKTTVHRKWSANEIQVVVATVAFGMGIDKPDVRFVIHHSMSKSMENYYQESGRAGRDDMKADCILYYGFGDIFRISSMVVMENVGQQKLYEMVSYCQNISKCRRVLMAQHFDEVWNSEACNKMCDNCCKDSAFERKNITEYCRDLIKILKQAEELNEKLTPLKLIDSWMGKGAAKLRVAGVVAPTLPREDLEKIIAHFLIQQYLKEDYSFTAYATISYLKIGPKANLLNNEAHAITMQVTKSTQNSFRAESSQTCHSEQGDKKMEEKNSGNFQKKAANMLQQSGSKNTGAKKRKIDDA
Assay: qHTS Assay for Inhibitors of RecQ-Like Dna Helicase 1 (RECQ1); further: nearly all actives have a fitted effect of over 30% in size
Conditions: RECQ1 DNA unwinding, red fluorescence kinetic read; series mostly up to 57.3 µM; activity, negative = inhibition: at the top concentration
Text: Survival of cells and the faithful propagation of the genome depend on elaborate mechanisms of detecting and repairing DNA damage. Treatment of advanced cancer relies on radiation therapy or chemotherapy, which kill cancer cells by causing extensive DNA damage. It is often found, that cancer cells develop resistance to therapy through enhanced activity of DNA repair functions; this has led to an increased interest in developing drugs that interfere with DNA repair, which could sensitize cancer cells to conventional therapy.
This validation qHTS assay pertains to human RECQ1, which is important in resolving abnormal DNA structures formed during replication or homologous recombination. Shutting down the expression of RECQ1 leads to chromosomal instability and higher radiation sensitivity in cultured cells.
The validation assay was a fluorescence quenching based kinetic qHTS for RECQ1 Helicase DNA unwinding. The activity was measured as ATP-dependent separation of a 20-bp DNA duplex extended by 30-nt single-stranded tails (forked duplex). The forked DNA substrate was tagged with rhodamine fluorophore (carboxytetramethyl rhodamine, TAMRA) and BHQ-2 (Black Hole Quencher 2) dark quencher. Strand separation results in an increase in the fluorescence of TAMRA (excitation 525 nm, emission 598 nm). This substrate construct operates in a red-shifted region where very few compound library members have been noted to fluoresce (PubChem AIDs 593 and 594). An additional feature of the assay is the inclusion of 2.5 ug/ml poly (dIdC), to reduce interference by compounds such as DNA intercalators, a major source of false inhibitors.
Opher Gileadi, Structural Genomics Consortium, University of Oxford
Screening Center PI: Austin, C.P.
Screening Center: NIH Chemical Genomics Center [NCGC]
Three uL of reaction buffer (25 mM Tris-HCl (pH 8.0), 5 mM NaCl, 2 mM MgCl2, 1mM DTT, 0.01% Tween- 20, and 2.5 ug/ml poly(dI-dC), including enzyme (50 nM RECQ1T1), were dispensed into a 1536-well Greiner black assay plate via solenoid-valve based nanoliter dispensers. Compounds (23 nl each in columns 5-48) and control (23 nl each in column 2 as dose-response) were transferred via a Kalypsys pintool equipped with a 1536-pin array. The plates were incubated for 15 min at room temperature, and then 1 ul of substrates (200 nM DNA and 2 mM ATP, final concentrations) was added to start the reaction. The plate was transferred into a ViewLux high-throughput CCD imager where the reaction progress was measured in a discontinuous kinetic mode (two reads spaced 2 hours apart, with intermediate room temperature incubation of the covered assay plate) by using standard red-fluorescence optics (excitation filter 525 nm, emission filter 598 nm). Enzyme-free and vehicle (DMSO) controls were included for signal normalization.
Potency means the concentration at half of the fitted maximal effect.

| Structure (SMILES) | Potency | activity, negative = inhibition | outcome |
| --- | --- | --- | --- |
| O=C1NC(=O)N(Cc2ccco2)C(=O)/C1=C\c1ccc(-c2ccc(F)cc2)o1 | 25.1 µM (active) |  |  |
| O=C1NC(=O)N(CCc2ccc(F)cc2)C(=O)/C1=C/C=C/c1ccccc1 |  | -7.01% |  |
| CC(C)CC(C)Nc1ccc(Nc2ccccc2)cc1 (stereo unspecified) |  | -4.48% |  |
| N#CC(C#N)=Cc1cc(O)c(O)c([N+](=O)[O-])c1 | 31.6 µM (active) |  |  |
| CCN(CC)c1nc(C)cc(OP(=S)(OC)OC)n1 |  | -4.04% |  |
| CC(C)(C)c1ccc(CN2C(=O)CN=C(c3ccccc3)c3ccccc32)cc1 |  |  | inactive |
| O=C1CC(=O)N(Cc2ccccc2)C(=O)N1CCCCCCN1C(=O)CC(=O)N(Cc2ccccc2)C1=O | 7.94 µM (active) |  |  |
| O=C(CN1CCCC1=O)NCCc1ccccc1 |  | 3.98% |  |
| CO[C@H]1[C@@H](O)[C@@H](C)O[C@H](O[C@H]2[C@H](Oc3cccc4c(O)c5c(=O)oc6ccc(C)c7c(=O)oc(c34)c5c67)O[C@H](C)[C@H](O)[C@@H]2O)[C@@H]1O |  | -27% |  |
| COc1cccc(N2C(=O)NC(=O)/C(=C\c3ccc([N+](=O)[O-])s3)C2=O)c1 | 22.4 µM (active) |  |  |
| Cc1c(C(=O)O)cccc1-n1c(C)cc(/C=C2\C(=O)NC(=O)N(c3ccc4c(c3)OCO4)C2=O)c1C |  | -6.31% |  |
| CCCCCCCCCCCCN=C(N)N |  | -3.44% |  |
| CCCN(C/C=C/I)C1CCc2ccc(O)cc2C1 (stereo unspecified) |  | 16.7% |  |
| ClCCBr |  | -7.43% |  |
| CC(C)(Cc1c[nH]c2ccc(Cl)cc12)NCCOc1ccccc1OCC1CC1 | inactive |  |  |
| CC(=O)[O][Sn]([c]1ccccc1)([c]1ccccc1)[c]1ccccc1 |  | -18.8% |  |
| CN(C)C[C@H]1CCCC[C@]1(O)c1cccc(O)c1 |  | -4.76% |  |
| O=C(OCC1O[C@@H](OC(=O)c2cc(O)c(O)c(O)c2)[C@@H](OC(=O)c2cc(O)c(O)c(O)c2)[C@@H](OC(=O)c2cc(O)c(O)c(O)c2)[C@@H]1OC(=O)c1cc(O)c(O)c(O)c1)c1cc(O)c(O)c(O)c1 (stereo partly specified) | 0.112 µM (active) |  |  |

| Structure (SMILES) | Potency | activity, negative = inhibition | outcome |
| --- | --- | --- | --- |
| C=CCN1CCC2(C)c3cc(O)ccc3CC1[C@@H]2C (stereo partly specified) |  | -14.3% |  |
| CC(C)(C)C(O)(CCc1ccc(Cl)cc1)Cn1cncn1 (stereo unspecified) |  | -5.08% |  |
| O=C1CCc2cccc3c2N1CC3 |  | -9.06% |  |
| C[C@@H]1C[C@H]2CC[C@H](O2)[C@H](C)C(=O)O[C@@H](C)C[C@@H]2CC[C@@H](O2)[C@@H](C)C(=O)O[C@H](C)C[C@H]2CC[C@H](O2)[C@H](C)C(=O)O[C@@H](C)C[C@@H]2CC[C@@H](O2)[C@@H](C)C(=O)O1 |  | -2.94% |  |
| Nc1ccc(-c2ccc(N)c(N)c2)cc1N |  | -4.18% |  |
| CC[C@]1(O)C(=O)OCc2c1cc1n(c2=O)Cc2cc3ccccc3nc2-1 |  | -18.3% |  |
| CC[N+](C)(CC)CCC[n+]1c(-c2ccccc2)c2cc(N)ccc2c2ccc(N)cc21 | 11.2 µM (active) and 35.5 µM (active) |  |  |
| C[C@H]1C/C=C/[C@@H]2[C@@H]3O[C@]3(C)[C@@H](C)[C@H]3[C@H](Cc4ccccc4)NC(=O)[C@]32OC(=O)O/C=C/[C@](C)(O)C1=O |  | 6.24% |  |
| CN(C)[C@@H]1C(=O)C(C(N)=O)=C(O)[C@@]2(O)C(=O)C3=C(O)c4c(O)cccc4[C@@](C)(O)C3CC12 (stereo partly specified) |  | -0.266% |  |
| N#CCCCl | inactive |  |  |
| N#Cc1cc(Br)c(O)c(Br)c1 |  | 15.8% |  |
| CCCCC#N |  | 11.1% |  |
| CC(C)(c1ccc(OC[C@@H]2CO2)cc1)c1ccc(OC[C@H]2CO2)cc1 |  | -8.34% |  |
| CO[C@@H]1C[C@@H](C[C@H]2CC[C@H](C)[C@@H]([C@@H](C)C(=O)O)O2)O[C@]2(O[C@](C)([C@H]3CC[C@@](C)(C4OC([C@H]5O[C@@](O)(CO)[C@H](C)C[C@@H]5C)C[C@@H]4C)O3)C[C@H]2C)[C@@H]1C (stereo partly specified) |  |  | inactive |
| CN[C@@H]1C[C@H]2O[C@@](C)([C@@H]1OC)n1c3ccccc3c3c4c(c5c6ccccc6n2c5c31)C(=O)NC4 | 35.5 µM (active) |  | inactive [at 11.5 µM] |
| C[C@]12O[C@H](C[C@@]1(O)C(=O)O)n1c3ccccc3c3c4c(c5c6ccccc6n2c5c31)CNC4=O |  | -8.07% |  |
| COc1ccc2[nH]cc(CCNCc3ccc(Br)cc3)c2c1 |  | -1.04% |  |
